The whole screen tested about 69,000 compounds, of which about 8,600 (12%) showed an effect of 50% or more. This excerpt belongs to a sample that is enriched for strong results.

The test relates to Plasmodium berghei. Kind of test: Screen against P. berghei liver stage (PbLuc), transformed with Luciferase, at 10uM. Format: functional, HepG2. The conditions noted are these: tested at 10 uM.
For `Cc1noc([C@@H]2CC[C@@H]3[C@@H](CCN3S(=O)(=O)c3cccnc3)O2)n1`, the INHIBITION is listed as -2.53%. In the case of `CN(C)C1CCC2(CCN(Cc3nccn3C)CC2)c2ccccc21` (centres undefined), the INHIBITION is 66.3%. With `CC(=O)Nc1cccc(-c2ccccc2CCN)c1`, the INHIBITION turned out to be 71.3%.

Take `O=C(Cc1cccc(O)c1)N1CCCC(OCc2cccnc2)C1` (centres undefined): the INHIBITION is on record as 36.2%. To `CCN1CCCc2cc(-c3cncn3C(C)CN3CCOCC3)ccc21` (centres undefined) belongs 27.6%; to `Cc1nc2cc(-c3nccn3C)nn2c(N2CCCC(CO)C2)c1C` (centres undefined), -15.9%; to `Nc1nccc(C2CCCN2CCc2ccccc2)n1` (centres undefined), 37.8%. To `Cc1ccc(CN(CC(=O)N2CCOC(C)C2)C2CC2)cc1` (centres undefined) belongs -59.4%. In the case of `Cc1cc(C(=O)N2CCNC(c3ccccc3)C2)c2ccc(F)cc2n1` (centres undefined) it was 36.9%; in that of `Cc1cnccc1N1CCN(C(=O)CCCN2CCCCC2)CC1`, 21.7%. For the compound `CC(NCCCc1cnn(C)c1)c1ccc(Br)s1` (centres undefined), the INHIBITION is listed as 45.7%. In the case of `O=C(Cc1ccccn1)N1C[C@@H](Oc2cccnc2)[C@H]2OCCC[C@H]21` it was 5.04%. In the case of `COc1ccc2c(c1)ncn2C[C@]1(O)CCCN2CCCC[C@@H]21` it was 58.5%; in that of `Cc1nn(C)c2ncnc(NCc3nncn3C3CCCCC3)c12`, -58.1%. In the case of `Cc1ccc(-c2cn[nH]c2C2CCCN(c3nccc(N)n3)C2)cc1` (centres undefined) it was 47.2%; in that of `O=C(NCCNc1ccc(C(F)(F)F)cn1)c1ccoc1`, 22.8%.

With `CCn1cc(S(=O)(=O)N2CCN(S(=O)(=O)c3ccc(Br)s3)CC2)cn1`, the INHIBITION is 41%.

On to `Cc1cn[nH]c1C1CCCCN1C(=O)CCc1ccc(F)cc1` (centres undefined), for which the INHIBITION was 2.6%. Turning to `Cc1cccn2cc(C[S+]([O-])Cc3noc(C(C)C)n3)nc12` (centres undefined), the INHIBITION is -9.51%. To `CS(=O)(=O)N1CCOCC2(CCN(c3ccccn3)C2)C1` (centres undefined) belongs 5.96%; to `Cc1csc(N2CCN(C(=O)c3ccc(C)s3)CC2)n1`, 2.3%; to `Cc1ncc2c(n1)C1(CCN(C(=O)C(C)C)CC1)OCC2`, 3.89%. In the case of `O=C(c1cc(=O)c(OCc2ccccc2F)co1)N1CCSCC1` it was 21.5%; in that of `Cn1cc(CN2C[C@@H]3COC[C@]3(CNC(=O)c3ccccc3)C2)cn1`, 30.3%. For `CC(CNC(=O)c1cnc[nH]1)Oc1ccccc1Br` (centres undefined), the INHIBITION is listed as 57.2%. With `O=C(CCc1ccc(-c2ccccc2)[nH]1)N1CCCC(n2ccnc2)C1` (centres undefined), the INHIBITION came out at 3.5625%. As for `CCCC1CCCN(C(=O)Nc2ccc(F)c(C(N)=O)c2)CC1` (centres undefined), the INHIBITION is recorded as 53.8%. In the case of `COc1cccnc1NC(=O)COc1ccc(F)cc1F` it was 33.5%.

Turning to `CNc1cc(CNC(=O)c2ccnc(OC)c2)nc(-c2ccncc2)n1`, the INHIBITION is recorded as 32.3%.

`NCC1CCN(C2CCN(c3ccc(-c4ccco4)cc3)CC2)C1` (centres undefined): the INHIBITION stood at 92.8%. In the case of `CC(C)N1CCC(C(=O)N2CCC(c3ccc(F)cc3)C2)CC1` (centres undefined) it was 73%; in that of `CN1CC(=O)N(c2cnn(C)c2)CC12CCN(Cc1cccnc1)C2` (centres undefined), 39.8%; in that of `O=C(NCCC1=CCCCC1)NCc1nnc2n1CCC2`, 40.3%. In the case of `Cc1ccc(C)n1-c1c(C(=O)NCC(C)Cn2cccn2)cnn1C` (centres undefined) it was 5.36%; in that of `CCN(CC)CCCNCc1cc2cccc(C)c2[nH]c1=O`, -36.4%; in that of `O=c1[nH]c(CCN2CCCC2Cn2cccn2)nc2ccccc12` (centres undefined), 14.4%. Turning to `O=C1COC2(COCCN(Cc3ccsc3)C2)CN1c1ccoc1` (centres undefined), the INHIBITION came to 12.4%.

As for `CC(=O)NCC(=O)N1Cc2cnc(CC(C)C)nc2C1`, the INHIBITION is 60.3%.

For the compound `CC(C)n1ccnc1CN1CCCN(C(=O)CN(C)C2CC2)CC1`, the INHIBITION was 40%. To `Cc1cccc(C)c1OCC(=O)NC(C)c1nnc2n1CCC2` (centres undefined) belongs -29.2%; to `Cn1ncc(NC(=O)Cn2ccc(-c3ccc(F)cc3)n2)n1`, 52.2%; to `Oc1nc(N2CCOCC2)nc2nccc(-c3ccccn3)c12`, -21.3%. To `Cc1nc(C(=O)N2CCCC2c2noc(C)n2)c[nH]1` (centres undefined) belongs 0.914%; to `CN1CCC(C(=O)NCCC2CN(c3cnn(C)c(=O)c3)CCO2)CC1` (centres undefined), 23.6%. For the compound `CCSc1ccccc1C(=O)NCCn1nc(-n2cncn2)ccc1=O`, the INHIBITION was 16.5%.

Take `CCOc1cc(CN[C@@H]2COC[C@H]2Cc2cc(C)no2)ccc1O`: the INHIBITION was determined as 74.9%. To `Cc1cc(C)n(CCC(=O)N2CCCCC2c2nccs2)n1` (centres undefined) belongs 36.3%; to `COc1cccc(CN(C)Cc2nc(C(C)C)no2)c1`, 61.9%; to `O=C(c1cnc2[nH]c(=O)[nH]c(=O)c2c1)N1CCCC1C1CCCCC1` (centres undefined), -1.35%. To `CC(=O)NC1CCCN(Cc2ccc(-n3ccnc3)cc2)C1` (centres undefined) belongs 65.6%; to `CCN1CCC(CC(=O)N[C@H](C(=O)O)c2cccc(F)c2F)CC1`, -2.39%. To `CCn1ncc2[nH]c(-c3cc4c(cc3OC)OCO4)nc21` belongs -7.2%; to `Cc1cc(-c2cnc(NC3CCCC3)nc2-c2ccc(C)o2)on1`, 11.1%; to `COC(=O)C1CCN(C(=O)Cn2ccc(-c3ccc(F)cc3)n2)CC1`, -36.4%. `COc1cc(CCC(=O)N2CCC(c3cnccn3)CC2)on1`: the INHIBITION was determined as 36.15%. In the case of `N[C@@H]1c2ccccc2C2(CCN(C(=O)c3ccc(Cl)cn3)CC2)[C@H]1O` it was 37.1%; in that of `COc1ccccc1NC(=O)NCc1nnc(SC)n1C`, 8.125%; in that of `CC1CCN(Cc2ccccc2CNC(=O)C2CNC(=O)N2)CC1` (centres undefined), 13.8%.

Consider `O=S(=O)(C1CC1)N1C[C@@H]2CN(Cc3cccs3)CCO[C@@H]2C1`, for which the INHIBITION is reported as 34.3%. To `O=C1NC2(CCN(Cc3cccnc3)CC2)CC1c1cccnc1` (centres undefined) belongs -12.1%; to `Cc1cnn(CC2CN(Cc3nc4ccccc4s3)CCO2)c1` (centres undefined), 74.4%. To `O=S(=O)(c1cccc(F)c1)N1C[C@H]2CC[C@@H](C1)N(Cc1ccccc1)C2` belongs 63.6%.

For `CN(Cc1cccs1)C(=O)CN1C(=O)c2cc(Cl)c(Cl)cc2C1=O`, the INHIBITION is recorded as 14.8%. Regarding `CC1c2ncc(CNC(=O)C3CC3)n2CCN1Cc1ccsc1` (centres undefined), the INHIBITION was -10.3%. In the case of `c1cncc(COCc2nnc3n2CCN(Cc2ccoc2)C3)c1` it was 35.1%; in that of `Cc1nc2ccc(Cl)cn2c1CN1CCN(S(=O)(=O)N2CCCC2)CC1`, 57.55%. To `CC(C)COc1cncc(NCCc2nnc3ccccn23)n1` belongs 55.4%. To `COc1ccc2c(c1)CC(NCCCn1nc(C)nc1C)CC2` (centres undefined) belongs 15.8%; to `CC(C)n1ccc(C(=O)NCC(O)c2c(Cl)cccc2Cl)n1` (centres undefined), 24.3%.

With `O=C(NC1CC1)N1CCn2c(Cn3cccn3)cnc2C1`, the INHIBITION was 24.1%. In the case of `CC(NC(=O)N1CCC2(C1)OCCO2)c1cccc(Cl)c1` (centres undefined) it was 5.58%; in that of `CCNc1ccnc(CN2CCCC2C(=O)Nc2nccs2)c1` (centres undefined), 85.1%; in that of `Cc1cccc(C(=O)N2CCCN(CCCSCC#N)CC2)c1`, 59.2%.

As for `O=C(O)c1cc2c(nc1-c1ccncc1)CCN(C1CCOC1)CC2` (centres undefined), the INHIBITION stood at -28.2%. In the case of `O=C(C1CCC1)N1CCN(c2snc3ccccc23)CC1` it was 32.8%; in that of `Cn1nnc2c(N3CC(C(=O)NCc4cccs4)C3)ncnc21`, -37.2%. To `O=C(NCCc1ccccn1)C1CC(=O)N(CC(F)(F)F)C1` (centres undefined) belongs 2.3%. In the case of `O=C(O)CCn1ccc2cc(Br)ccc21` it was 24.7%; in that of `O=C(Nc1nncs1)N1CCC(CCO)CC1`, 66.6%; in that of `COCC(=O)NC1CCN(c2cccc(OC(F)(F)F)c2)C1=O` (centres undefined), 42.3%.

Take `Cc1cnn(CC2CCCN2C(=O)Cc2c(C)noc2C)c1` (centres undefined): the INHIBITION is on record as 29.4%.

As to `c1cc(CNc2ccc(-c3nc(C4CC4)no3)cn2)no1`, the INHIBITION is recorded as 1.98%. To `O=c1cc(Cn2cncn2)nc2n1CCCN(CCN1CCCC1)C2` belongs 16.6%; to `CSC(C)Cc1c(-c2ccccc2)ncn1CCCNc1cccnc1` (centres undefined), 82.5%. In the case of `O=C(c1cc(C2CC2)[nH]n1)N1CCN(Cc2ccccc2)CC1` it was -26.6%; in that of `CC(C)COC(C)C(=O)NCCNS(C)(=O)=O` (centres undefined), 2.29%; in that of `CN(Cc1ccccc1)c1ncccc1CNC1CN2CCC1CC2` (centres undefined), 62.6%. To `Cc1cnn(CC2CCCCN2C(=O)Cc2ccc(C#N)cc2)c1` (centres undefined) belongs 2.97%; to `COc1ccc(CN2CCCC3(CCN(c4ccsc4)C3=O)C2)cc1` (centres undefined), 72.8%; to `Cn1cc(C(=O)N[C@H]2CN(Cc3nccs3)[C@@H]3CCCO[C@H]23)cn1`, -8.94%. For the compound `O=C(NCc1ccc(Cl)s1)NCc1nnc2n1CCCCC2`, the INHIBITION is -10.6%. In the case of `CC(C)(C)n1ncc2c1CCCC2NCc1cccc(C(N)=O)c1` (centres undefined) it was -8.4%. To `CCn1ccc(C(=O)N2CCCC2(C)c2nc(C)cc(N(C)C)n2)n1` (centres undefined) belongs -4.51%; to `COc1ccc(Br)cc1CN(C)C(C)c1nc(C(C)C)no1` (centres undefined), 3.73%; to `O=C(O)c1ccc(=O)n(CC(c2ccc(Cl)cc2)N2CCCCCC2)c1` (centres undefined), 10.8%.

`Cc1oncc1C(=O)NCc1ccnc(OCC(F)(F)F)c1`: the INHIBITION came to -6.15%. To `Cc1c(CNCc2nn(-c3ccccc3)c3c2CCC3)cc(C#N)n1C` belongs 63.6%; to `Cc1nc(Cn2c3c(ccc2=O)CC(N)CC3)cs1` (centres undefined), 9.65%. In the case of `Cn1cc(CN2CCc3onc(COCC4CC4)c3C2)cn1` it was 5.96%. To `COc1ccc(CC2(C(=O)O)CCN(c3nc(C)ncc3C)CC2)cc1` belongs -1.25%; to `CC(C)Cc1nc(CNCc2cccc(N3CCCC3=O)c2)no1`, -20.5%. For the compound `O=C(CSc1nccc(-c2ccc3c(c2)OCO3)n1)N1CCOCC1`, the INHIBITION turned out to be -47.8%. To `CNc1cc(C2CN(C(=O)c3cscn3)CCO2)nc(C)n1` (centres undefined) belongs 26.7%.

On to `O=C(Nc1cc(F)ccc1OCC1CCCO1)N1CCCC1` (centres undefined), for which the INHIBITION is on record as 17.8%. To `CN1CCC(Cc2noc(-c3cccc4c3OCC4)n2)CC1` belongs 34.5%; to `c1cnn(Cc2cnc3n2CCN(CC2CCCCC2)C3)c1`, 59%; to `Cc1cc(C)c(CNC(=O)NCc2ccc3c(c2)OCCO3)c(=O)[nH]1`, -54.6%. In the case of `COCCN1CC(Nc2nc(C3CCCC3)nc3c2cnn3C)CC1=O` (centres undefined) it was 25.1%; in that of `COCCN1C[C@@H]2CN(Cc3ccc(C)s3)CCC[C@]2(C(=O)O)C1`, 24.9%.

The values are drawn from ChEMBL document CHEMBL4513216, “Probing the Open Global Health Chemical Diversity Library for Multistage-Active Starting Points for Next-Generation Antimalarials” (ACS Infect Dis, 2020).
